PubChem BioAssay
Several values for one entry are separate records, joined by “and”; a condition that tells them apart may be missing. Identical values can stand only once.

Legend:
[1] = test system: Botulinum neurotoxin type F light chain protease (Clostridium botulinum); assay: Clostridium botulinum type F light chain protease inhibitors, microsphere substrate cleavage, validation (AID 588459); settings: multiplex microsphere protease substrate cleavage assay, flow cytometry; at 10 µM; hits give high values
[2] = molecular target: Botulinum neurotoxin type A (Clostridium botulinum) (UniProt P0DPI0); assay: BoNT/A light chain protease inhibitors, biochemical, multiplex microsphere flow cytometry, validation set (AID 588460); settings: at 10 µM, hits give high values
Botulinum neurotoxin type A (Clostridium botulinum), sequence (P0DPI0 whole entry, looked up): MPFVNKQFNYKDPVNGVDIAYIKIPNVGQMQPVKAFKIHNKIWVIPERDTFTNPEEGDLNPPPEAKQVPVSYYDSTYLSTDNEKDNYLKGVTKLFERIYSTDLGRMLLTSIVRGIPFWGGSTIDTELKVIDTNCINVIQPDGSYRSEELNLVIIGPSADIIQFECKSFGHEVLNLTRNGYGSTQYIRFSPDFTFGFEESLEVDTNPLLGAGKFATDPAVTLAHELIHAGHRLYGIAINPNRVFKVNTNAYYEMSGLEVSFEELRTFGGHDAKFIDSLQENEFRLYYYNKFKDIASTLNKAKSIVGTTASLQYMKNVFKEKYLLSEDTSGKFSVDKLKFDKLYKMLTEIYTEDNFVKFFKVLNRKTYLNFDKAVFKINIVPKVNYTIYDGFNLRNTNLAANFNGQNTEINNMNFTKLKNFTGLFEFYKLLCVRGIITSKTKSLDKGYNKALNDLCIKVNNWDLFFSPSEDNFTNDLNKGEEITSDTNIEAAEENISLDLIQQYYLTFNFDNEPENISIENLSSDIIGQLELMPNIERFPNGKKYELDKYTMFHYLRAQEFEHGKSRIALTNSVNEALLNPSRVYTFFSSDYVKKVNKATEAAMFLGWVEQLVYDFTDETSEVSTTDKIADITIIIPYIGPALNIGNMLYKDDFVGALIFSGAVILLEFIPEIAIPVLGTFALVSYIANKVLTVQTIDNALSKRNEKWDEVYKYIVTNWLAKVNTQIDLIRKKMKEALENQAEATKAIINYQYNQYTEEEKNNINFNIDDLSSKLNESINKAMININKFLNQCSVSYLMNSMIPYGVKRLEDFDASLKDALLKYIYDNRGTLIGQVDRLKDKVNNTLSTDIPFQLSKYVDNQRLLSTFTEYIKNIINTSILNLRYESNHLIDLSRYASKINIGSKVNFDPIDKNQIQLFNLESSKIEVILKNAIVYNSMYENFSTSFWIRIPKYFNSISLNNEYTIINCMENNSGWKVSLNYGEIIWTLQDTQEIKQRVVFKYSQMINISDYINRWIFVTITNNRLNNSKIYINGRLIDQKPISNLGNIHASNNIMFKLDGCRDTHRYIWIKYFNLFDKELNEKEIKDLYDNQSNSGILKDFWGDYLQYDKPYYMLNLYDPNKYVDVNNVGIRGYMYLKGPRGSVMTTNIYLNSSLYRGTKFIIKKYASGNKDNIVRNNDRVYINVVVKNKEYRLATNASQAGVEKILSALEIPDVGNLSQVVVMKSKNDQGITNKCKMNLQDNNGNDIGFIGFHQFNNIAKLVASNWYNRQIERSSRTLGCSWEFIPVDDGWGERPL

[3] = molecular target: Lethal factor (Bacillus anthracis) (UniProt P15917); assay: Bacillus anthracis lethal factor inhibition, microsphere flow cytometry protease assay, validation at 10 µM (AID 588461); settings: multiplex microsphere protease cleavage assay, hits give high values
Lethal factor (Bacillus anthracis), sequence (P15917 whole entry, looked up): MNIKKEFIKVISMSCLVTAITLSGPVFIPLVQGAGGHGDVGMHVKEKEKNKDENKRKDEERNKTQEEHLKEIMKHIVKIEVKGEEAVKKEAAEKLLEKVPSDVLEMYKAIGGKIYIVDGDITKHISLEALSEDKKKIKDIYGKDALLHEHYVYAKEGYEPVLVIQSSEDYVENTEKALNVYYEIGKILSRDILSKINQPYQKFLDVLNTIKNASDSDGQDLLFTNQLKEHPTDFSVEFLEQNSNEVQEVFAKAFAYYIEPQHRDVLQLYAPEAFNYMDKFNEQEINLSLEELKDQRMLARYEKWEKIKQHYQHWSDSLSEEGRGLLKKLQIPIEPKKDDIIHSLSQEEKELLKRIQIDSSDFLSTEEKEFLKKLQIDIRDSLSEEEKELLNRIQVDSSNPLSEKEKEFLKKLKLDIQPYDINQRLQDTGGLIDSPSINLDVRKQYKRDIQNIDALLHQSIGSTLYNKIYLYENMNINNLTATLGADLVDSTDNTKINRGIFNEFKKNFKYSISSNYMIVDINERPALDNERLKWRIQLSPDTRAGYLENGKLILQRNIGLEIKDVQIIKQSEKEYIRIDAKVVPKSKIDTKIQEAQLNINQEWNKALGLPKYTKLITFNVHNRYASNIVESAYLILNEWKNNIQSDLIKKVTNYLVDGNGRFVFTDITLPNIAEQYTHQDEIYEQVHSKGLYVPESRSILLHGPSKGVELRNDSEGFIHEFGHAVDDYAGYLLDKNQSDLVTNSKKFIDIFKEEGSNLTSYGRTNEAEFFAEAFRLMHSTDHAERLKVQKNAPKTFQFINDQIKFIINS

Measured: inhibition

COC(=O)c1ccccc1OCCOCCOc1cccc2ccc(C)nc12
inactive: [1] 0.3% | [2] 3.8% | [3] -4%

CC(C)C(CCN1C(=O)CCC1=O)C1CCOC(C)(C)C1 (stereo not given)
inactive: [1] 3% | [2] 0.5% | [3] 0.7%

COc1cccc(N2CC34C=CC(O3)C(C(=O)O)C4C2=O)c1 (stereo not given)
inactive: [1] 3.9% | [2] 0.3% | [3] 6%

CCOc1ccc(C(=O)C(C)=O)c(OCC)c1
inactive: [1] 4.3% | [2] 1% | [3] 7.8%

O=c1cc(Cn2ccnc2)c2cc3c(cc2o1)CCC3
inactive: [1] 1.9% | [2] -1.1% | [3] -3.2%

COc1ccc(CCNC(=O)C(=O)Nc2ccc3c(c2)OCO3)cc1OC
inactive: [1] 1.8% | [2] -0.8% | [3] -0.3%

CSCC[C@H](NC(=O)Nc1ccc(C)cc1C)C(=O)O
inactive: [1] -2.1% | [2] 1.4% | [3] 0.5%

CCOc1ccc(C(=O)NCC2(c3ccccc3)CCOCC2)cc1
inactive: [1] -5.3% | [2] -0.2% | [3] -6.4%

COc1ccc(C(=O)Oc2ccc3c(C)cc(=O)oc3c2C(C)=O)cc1
inactive: [1] 0.7% | [2] -0.3% | [3] 3%

COc1ccccc1C(=O)c1cc2ccc(O)cc2oc1=O
inactive: [1] -0.4% | [2] 0.1% | [3] 2.7%

Nc1ccc(C(=O)O)c(O)c1
inactive: [1] -4.5% and 1.6% | [2] -0.4% and -0.2% | [3] -12% and -5.3%

COc1ccccc1C(CCN(Cc1ccccc1)C(C)=O)c1ccco1 (stereo not given)
inactive: [1] -6.5% | [2] -1.3% | [3] -0.5%

Cc1cc(=O)oc(C)c1C(=O)NCCC(C)C
inactive: [1] -1.3% | [2] -0.2% | [3] 4%

CC(=O)N1c2ccccc2C(C)=CC1(C)C
inactive: [1] 2.3% | [2] -0.7% | [3] -8.5%

Cc1nonc1CN(C)C(=O)c1ccc(OC2CCN(Cc3ccccn3)CC2)cc1
inactive: [1] 0% | [2] -1.4% | [3] -0.2%

C(=C/c1nccc2c1[nH]c1ccccc12)/c1ccc2c(c1)OCO2
inactive: [1] 3.2% | [2] 6.7% | [3] -1.4%

COc1cc2cc(C(=O)O)[nH]c2c(OC)c1OC
inactive: [1] 0.5% | [2] -0.4% | [3] -3.8%

CC(=O)O[C@H]1CC[C@H]2[C@@H]3CCc4cc(O)ccc4[C@H]3CC[C@]12C
inactive: [1] -3.4% | [2] -0.9% | [3] -2.4%

CCOc1ccc2nc(N/C(N)=N/S(C)(=O)=O)nc(C)c2c1
inactive: [1] 2.1% | [2] -0.1% | [3] 2.4%

CCc1cc(=O)oc2cc(OCC=C(C)C)ccc12
inactive: [1] 2% | [2] 0.5% | [3] 0.2%

CCc1cc(-c2[nH]ncc2-c2ccc3c(c2)OCO3)c(O)cc1O
inactive: [1] -0.4% | [2] -0.4% | [3] 2.3%

Nc1nc(SCc2ccc([N+](=O)[O-])cc2)c2ncn(C3OC(CO)C(O)C3O)c2n1 (stereo not given)
inactive: [1] 0.3% | [2] 1% | [3] 5%

CCNC1=C(Cl)C(=O)c2ccccc2C1=O
inactive: [1] 1.2% | [2] -0.3% | [3] -6%

COc1ccc2[nH]c(CN3CCN(CC(C)C)C(CCO)C3)c(C)c2c1 (stereo not given)
inactive: [1] 2.4% | [2] 1.6% | [3] 3.1%

O=C1OC(=O)C2C1[C@@H]1CC[C@H]2O1 (stereo not given in full)
inactive: [1] 1.3% | [2] 0.8% | [3] -0.9%

CC(C)CC(=O)Nc1ccc2oc(-c3ccncc3)nc2c1
inactive: [1] 1.4% | [2] 0.3% | [3] -2.1%

O=C1C(O)CC2c3ccccc3CC3(CCCC3)N12 (stereo not given)
inactive: [1] 2% | [2] -1.5% | [3] -6%

c1ccc(Nc2ccccn2)nc1
inactive: [1] 2.3% | [2] -2.1% | [3] -4.7%

CN(C)CCOC(=O)C(c1ccccc1)C1(O)CCCC1 (stereo not given)
inactive: [1] 2.3% | [2] -0.3% | [3] -6%

CC1(C)S[C@@H]2[C@H](NC(=O)Cc3ccccc3)C(=O)N2[C@H]1C(=O)O
inactive: [1] 4.2% | [2] 1.7% | [3] -0.8%
